Screening data (PubChem)
mHTT-CaM PPI inh = mutant huntingtin-calmodulin interaction inhibitors – biochemical, AlphaScreen, primary screen; AlphaScreen His-mHTT/GST-CaM binding, luminescence; inhibition, % at 15 µM; hit rate 3.6% among 190,000; AID 1671202, 2021;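 also: 0% = both proteins with DMSO and 100% = one protein alone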
Pf apPOL block = Pf-apPOL inhibitors, biochemical, fluorescence | hit rate 0.25% among 210,000 | inhibition, % at 10 µM | Recombinant Pf-apPOL, molecular beacon fluorescence, 1.5 h
An asterisk follows results filed as active; i = inactive; x = no result shown; + = active, no number. Many of the other results were omitted from the sample, so hits are more common in it than they were. Rule as the data show it: active = inhibition above about 50%; inactive = the rest.

SMILES	mHTT-CaM PPI inh	Pf apPOL block
COc1ccc(OCC2c3cc(OC)c(OC)cc3CCN2C(=O)c2ccc(OC)cc2)cc1 (centres undefined)	56.7*	-1.2
COc1ccc(NC(=O)N2CCC3(CC2)Nc2cc(F)ccc2-n2cccc23)cc1OC	61.1*	-2.5
O=C(NC(Nc1ccc(I)cc1)C(Cl)(Cl)Cl)c1cccs1 (centres undefined)	84.0*	-3.1
CC1=CC(=O)C(C(C)C)=C/C1=N\Oc1c([N+](=O)[O-])cc(Cl)cc1[N+](=O)[O-]	+	-0.3
Cc1nc2ncccn2c1-c1csc(Nc2ccccn2)n1	73.0*	-4.0
COC(=O)c1cc(Nc2ncnc3c2nc2n3CCCCC2)cc(C(=O)OC)c1	19.6	-2.1
CC1=C(C(=O)Nc2ccccc2Br)C2(CCCCCC2)OC1=O	-2.5	-1.3
COc1cccc(CC(=O)N2CCCC3(C2)Nc2ccccc2NC3=NC(C)(C)C)c1 (centres undefined)	78.3*	0.1
CCc1cc2c(=O)c(-c3ccc4c(c3)OCCO4)coc2cc1O	1.0	5.5
OCCN(Cc1ccccc1)CC(O)COc1cccc2ccccc12 (centres undefined)	12.2	-11.2
CS(=O)(=O)N1CCC(C(=O)OCc2cc(-c3cccs3)on2)CC1	-18.7	-10.1
Cc1[nH]c2ccccc2c1C(c1ccco1)c1c(C)[nH]c2ccccc12	55.0*	-4.4
CCOc1ccc(-c2nnc(Nc3ccc(OC)c(C(=O)NC)c3)c3ccccc23)cc1	69.0*	8.2
COc1ccc(Cn2c(Oc3ccccc3)nc3c2c(=O)n(C)c(=O)n3C)cc1	-6.0	0.6
CCCCC(=O)N1CCc2c(c(C(=O)NCc3ccc(F)cc3)nn2C)C1	46.7	-9.2
CN(C)c1cccc(OCc2noc(-c3cccc(Cl)c3)n2)c1	61.7*	-21.2
CC(=O)NC(c1ccco1)c1ccc2cccnc2c1O (centres undefined)	100.0*	-1.8
Cc1ccc(NC(NC(=O)c2cccs2)C(=O)c2ccccc2)cc1C (centres undefined)	-3.0	-1.1
CCn1cc(-c2nc(C)c(C(=O)Nc3ccc(C)cc3)s2)c2cccnc21	-13.5	2.0
Cc1ccc2c(c1)NC1(CCN(C(=O)CSCc3ccc(F)cc3)CC1)c1cccn1-2	100.0*	-7.2
CN(CC(=O)N1N=C(c2cccs2)CC1c1ccccc1)C(=O)C1CCCC1 (centres undefined)	20.8	-1.3
CC(=O)N1CCC(N2CCCCCC2)CC1	-9.6	-2.0
Nc1nc(N)c2nc(CO)cnc2n1	-2.0	x
Cc1cc(C)n(-c2ccc(Nc3ccc(NC(=O)c4ccco4)cc3)nn2)n1	66.8*	-8.3
Cc1ccnc(NC(=O)c2cc(I)ccc2Cl)c1	-10.7	-3.2
SMILES	mHTT-CaM PPI inh	Pf apPOL block
CCNC(=O)N1CCC2(CC1)NC(C(C)C)C(=O)N2Cc1ccc(F)cc1 (centres undefined)	-2.2	-3.3
Cc1c(F)cccc1NC(=O)c1cnc(-c2ccc(F)cc2)nc1-c1ccncc1	12.6	77.4*
CC(C)Sc1ccc(CC(=O)N2CCC3(CC2)OCCS3)cc1	-11.9	-16.2
CC(C)Cn1c(=O)c2c(ncn2Cc2ccc(F)cc2)n(-c2ccccc2)c1=O	7.3	2.3
COc1ccccc1N1CCN(C/C=C/c2ccccc2[N+](=O)[O-])CC1	10.2	-3.9
COc1ccc(-n2nc3c(c2NC(=O)c2ccccc2)CSC3)cc1	31.0	-1.4
CCN(CC)S(=O)(=O)c1cc(S(=O)(=O)N(CC)CC)c(C)cc1C	-5.4	-11.9
COc1cccc(C2CC(=O)Nc3n[nH]c(-c4ccccc4)c32)c1 (centres undefined)	12.9	0.8
O=C(NCCc1c[nH]c2ccccc12)C(=O)NCCc1c[nH]c2ccccc12	1.0	3.5
Cc1nc2sccn2c1-c1csc(Nc2cccc(O)c2)n1	73.0*	-2.7
C[C@H]1[C@@H]2C[C@H]([C@H]3CCCCN31)[C@H](OC(=O)Nc1ccc3c(c1)OCO3)C2	-0.7	-7.0
O=C(Nc1c2c(nn1-c1cccc(Cl)c1)CSC2)c1c(F)cccc1F	23.0	-4.8
COc1ccc(CCC(=O)NCCCOc2cccc3cccnc23)cc1	2.0	-4.7
Cc1ccc(-c2csc(Nc3ccc(Oc4ccccc4)cc3)n2)cc1	68.1*	-3.2
CCCC(CCC)C(=O)N1CCc2c(c(C(=O)NCc3ccc(F)cc3)nn2C)C1	76.8*	-5.0
Cc1ccc(C(=O)Nc2cnc(-c3ccc(F)cc3)nc2)cc1	-1.7	1.6
O=C(CN1C2=NCCN2c2ccccc21)c1ccc([N+](=O)[O-])cc1	6.0	6.0
CNC(=O)c1c(N=Cc2ccccc2O)sc2c1CCCC2	61.0*	6.4
Cc1[nH]n(-c2ccccc2)c(=O)c1C(c1ccco1)c1c(C)[nH]n(-c2ccccc2)c1=O	54.0*	-6.9
COc1cccc(C2C3=C(Nc4c2c(=O)n(C)c(=O)n4C)c2ccccc2C3=O)c1 (centres undefined)	5.0	1.4
O=C(c1cccs1)N1CCN(C(=O)C2CCCCC2)CC1	x	-7.7
O=c1oc2ccc(O)cc2s1	27.0	x
CC(=O)c1sc(SCc2ccc(Cl)cc2)c2c1CC(C)(C)CC2=O	x	-10.7
COc1cc(C=C2SC(=S)N(c3ccc4c(c3)OCO4)C2=O)cc(OC)c1OC	17.2	-4.6
O=C(Nc1c2c(nn1-c1ccc(Cl)cc1)CSC2)c1cccs1	50.0*	-1.3
SMILES	mHTT-CaM PPI inh	Pf apPOL block
Nc1c(Cl)cc(Cl)cc1[N+](=O)[O-]	2.4	-3.8
CCC(CC)C(=O)N1CCc2c(c(C(=O)NCc3ccccc3)nn2C)C1	51.0*	-4.0
COc1ccc(C2SCC(=O)N2CCc2ccc(OC)c(OC)c2)c(OC)c1 (centres undefined)	6.0	13.5
COc1ccc(NC(=O)c2c(Cl)cc(Cl)nc2Cl)cc1	-8.0	-1.4
COc1cc(C2CC(=O)Nc3n[nH]c(C)c32)ccc1OCc1cccc(C)c1 (centres undefined)	20.4	-2.7
CCCCC[C@H](C)N1C[C@@H](COCc2ccccc2)Oc2cc(N3CC[C@@H](O)C3)ccc2S1(=O)=O	74.0*	-6.6
Cc1c(NC(=O)c2ncn[nH]2)cccc1-c1nc2cc(Cl)ccc2o1	53.0*	8.2
COc1ccc(C(CCN2CCCC2)c2c(O)cc(OC)cc2OC)cc1 (centres undefined)	13.6	-4.1
Cn1c2ccc(Br)cc2c2nnc(SCN3C(=O)c4ccccc4C3=O)nc21	-2.0	-3.0
Cc1ccc(N2CC(C(=O)Nc3ccc(Cl)cc3Cl)CC2=O)cc1 (centres undefined)	-5.3	-4.8
Cc1cc(C(N)=NOC(=O)c2cccc(Cl)c2)no1	x	-1.7
CSc1ccc(N2CC(c3nnc(NC(=O)c4ccc(Cl)cc4)o3)CC2=O)cc1 (centres undefined)	8.8	-2.0
Cc1ccc(-n2cccc2)cc1	x	1.9
CCC(=O)NC(c1ccc(C)cc1)c1ccc2cccnc2c1O (centres undefined)	100.0*	0.4
